Assay outcomes (PubChem BioAssay)
Most compounds without a hit are left out; they make up all but 11% or so of the library.
NPR1 antag: antagonists of human natriuretic peptide receptor Npr1. P16066. HEK293 hNpr1 GloSensor cGMP, ANP-stimulated luminescence. Potency, µM (titrated, usually from 46.3 µM), without a hit: top-dose activity change, negative = inhibition, actives largely listed as inhibitors. 76,000 compounds, 1.6% hits; calls by dose curve; also: nearly all actives have a fitted effect of over 60% in size
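Compound pre-incubated 30 min at room temperature on GloSensor-loaded HEK293 cells stably carrying hNpr1 and the pGS-40F cGMP biosensor. Stimulation uses hNppA at 0.1 nM final; luminescence is taken at baseline and 20 min post-agonist.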
HEK293 tox: cytotoxic compounds in HEK 293 cells; Potency, µM (series often up to 115 µM), for inactives: at the top dose activity change, negative = cytotoxicity, hits mostly inhibitors; HEK 293 viability, ATP luminescence (CellTiter-Glo), 48-72 h; 94,000 compounds, 6.6% hits; also: nearly all actives have a fitted effect of over 60% in size
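Pintool-delivered compounds were incubated with HEK 293 cells (250 cells/well) at 37 degree Celsius for 48 or 72 hr. ATP-dependent luminescence (CellTiter-Glo) then reported remaining viable cells.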
NIH3T3 tox: cytotoxic compounds in NIH 3T3 cells; NIH 3T3 viability, CellTiter-Glo ATP luminescence, 48-72 h; Potency, µM (top dose mostly 96.7 µM), without a hit: at the top dose activity change, negative = cytotoxicity, actives largely listed as inhibitors; 94,000 compounds, 4.3% hits; also: nearly all actives have a fitted effect of over 55% in size
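Cytotoxicity is measured as loss of cellular ATP: NIH 3T3 cells (400/well) are exposed to compound for 48 or 72 hr at 37 °C, then CellTiter-Glo luminescence is imaged after 10 min at room temperature.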
FLuc inh: Photinus pyralis luciferase inhibition; purified P. pyralis luciferase, luminescence, biochemical; P08659; Potency, µM (series often up to 115 µM), actives largely listed as inhibitors; 76,000 compounds, 2.5% hits; AID 1347043; also: nearly all actives have a fitted effect of over 65% in size
Target sequence (P08659 whole entry, looked up): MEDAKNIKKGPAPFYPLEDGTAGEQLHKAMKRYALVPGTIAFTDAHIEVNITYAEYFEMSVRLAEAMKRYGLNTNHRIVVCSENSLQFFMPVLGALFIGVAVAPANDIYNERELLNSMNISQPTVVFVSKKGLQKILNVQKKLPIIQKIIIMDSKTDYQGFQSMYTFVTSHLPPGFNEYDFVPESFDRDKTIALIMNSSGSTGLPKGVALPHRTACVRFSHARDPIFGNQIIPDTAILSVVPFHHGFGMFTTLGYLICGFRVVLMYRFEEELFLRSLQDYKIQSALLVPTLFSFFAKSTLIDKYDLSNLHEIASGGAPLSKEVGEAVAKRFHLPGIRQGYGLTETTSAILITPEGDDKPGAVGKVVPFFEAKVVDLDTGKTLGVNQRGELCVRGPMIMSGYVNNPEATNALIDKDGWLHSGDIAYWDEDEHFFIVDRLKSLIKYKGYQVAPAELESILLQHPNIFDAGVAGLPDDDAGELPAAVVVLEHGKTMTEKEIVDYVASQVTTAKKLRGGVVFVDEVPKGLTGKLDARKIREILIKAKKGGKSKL
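Luminescence read by CCD imager after adding enzyme (10nM final) to wells holding compound, titrated in qHTS. Substrates 10uM each D-luciferin and ATP; buffer 50mM Tris acetate pH 7.5, 10mM Mg acetate, Tween-20, BSA.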
Active calls of the source: *; i = inactive; ? = inconclusive; nt = no result shown; ! = not confirmed by another sample; [ ] = dose if it differs, or a comment. Unless noted, calls follow the shape of the dose curve; as a rule, active = well fitted curve in the direction sought with a large enough effect; inconclusive = small, poorly fitted or top-dose-only effect, or another doubt; inactive = no such curve, though single readings can be large; an effect the other way counts as inactive or inconclusive. % is scaled to controls: 0 for no effect and ±100 for the full control effect; potency is read from the fitted curve at half-maximal effect.

SMILES | NPR1 antag | HEK293 tox | NIH3T3 tox | FLuc inh
Cc1ccccc1CNC(=O)C1(c2ccc(NS(C)(=O)=O)cc2)CCCCC1 | -1% | -29% | 28µM* | i
CC(=O)NC1(C)CCN(Cc2cccc(Nc3cccc(Cl)c3)c2)C1 (stereo not given) | ? | 71µM* | 45µM* | ?
CN1CCN(c2ccc3ncc(Nc4ccc(OC(F)(F)F)cc4)n3n2)CC1 | -20%[70.6 µM] | 50µM* | 35µM* | i
CSc1cccc(NC(=O)c2ccc3c(c2)N(C)C2CCCCCN2C3=O)c1 (stereo not given) | -4% | 18µM* | 32µM* | ?
CC(NC(=O)c1noc(-c2ccc(F)cc2)n1)c1ccccc1 (stereo not given) | -12% | -31% | -18% | i
Cc1noc(-c2nc(-c3cccc(Cl)c3)no2)n1 | -4% | ? | 1% | ?
Fc1cccc(Cc2noc(-c3nc(-c4ccccc4)no3)n2)c1 | -2% | ? | -15% | i
C[S+](=O)([O-])CCn1ncc2cc(OCC3CCN(Cc4cccs4)CC3)ccc21 | -1%[70.6 µM] | ? | ? | 63µM*
C[S+](=O)([O-])N1CCCC1C(=O)N1CCC(N2Cc3ccccc3C2=O)CC1 (stereo not given) | nt | -2% | 3% | nt
Cc1nn(-c2ccccc2)c2c1C(C1CC1)N(C1CN(C(=O)Nc3ccc(Cl)cc3)C1)C2=O (stereo not given) | nt | -7% | -11% | nt
CN(C)c1ccc(-n2c(=O)c(C(=O)NCC(F)F)nc3cccnc32)cc1 | nt | i | -24% | nt
COc1ccc(Nc2ccnc(N3CCN(C(=O)c4cccc(OC)c4)CC3)n2)cc1 | nt | 16µM* | 25µM* | nt
CC(C)NC(=O)c1cnc2c(c1)N(C(=O)Cc1ccc(C(C)C)cc1)CCC2 | -18%[70.6 µM] | ? | ? | i
Cc1nn2c(c1-c1cccc3cn[nH]c13)N(C(=O)COc1ccccc1C(N)=O)CCC2 | -20%[70.6 µM] | i | 25µM* | i
Cn1ncc2c(C(=O)NCCc3ccccc3F)cc(-c3ccsc3)nc21 | nt | -3% | -10% | nt
Cc1ccc(NC(=O)c2cc3n(n2)CC(c2ccc(Cl)cc2)OC3)c(Cl)c1 (stereo not given) | -25% | ? | -16% | i
Cc1ccccc1C(=O)NC1CCN(c2ccc3nnc(C)n3n2)CC1 | nt | -28% | -28% | nt
O=C(NC1CCCN(c2ccc3nnc(-c4ccccc4)n3n2)C1)c1ccccn1 (stereo not given) | nt | 28µM* | ? | nt
CC(C)C(=O)N1CCCC(c2noc(COc3ccccc3F)n2)C1 (stereo not given) | 10% | ? | -20% | 40µM*
C#CCNC(=O)[C@@H]1Cc2c[nH]c3cccc(c23)[C@H](CC(C)C)N1 | -3%[70.6 µM] | 71µM* | 100µM* | i
N#Cc1cccc(CN2CCc3nc(C(=O)Nc4cccc(C(F)(F)F)c4)oc3CC2)c1 | 11µM* | ? | ? | ?
CN(C)c1cccc(C(=O)NC2CCN(c3cc(-c4ccccc4)[nH]n3)CC2)c1 | -22% | ? | ? | 40µM*
CN1C(=O)CCC2(CNC(=O)CCc3c[nH]c4ccccc34)CCC=C12 (stereo not given) | nt | -2% | -5% | nt
O=C(c1n[nH]c2ccccc12)N1CC(Oc2ccccc2-c2nc(-c3ccccc3)no2)C1 | -2% | -16% | -26% | i
COC(=O)[C@@H]1Cc2nc[nH]c2CN1C(C)C | 2%[70.6 µM] | ? | 71µM* | i
SMILES | NPR1 antag | HEK293 tox | NIH3T3 tox | FLuc inh
Cc1ccccc1C(=O)NC1CCN(c2cc(-c3ccc(Cl)cc3)[nH]n2)C1 (stereo not given) | -14% | ? | 40µM* | i
COc1cccc(NC(=O)Cn2c(C)ccc(NC(=O)Nc3ccc(C)cc3)c2=O)c1 | ? | 79µM* | ? | 1µM*
O=C(NCc1cccc(C(F)(F)F)c1)C1CCN(Cc2ccccc2-c2ccccc2F)CC1 | nt | 25µM* | ? | nt
Cc1nn2c(c1-c1ccccc1Oc1ccccc1)N(C(=O)c1cccc(C#N)c1)CCC2 | -19%[70.6 µM] | 71µM* | ? | i
CCOC(=O)[C@@H]1[C@@H](OC)C(=O)N(C)C12CCN(C(=O)c1cc(OC)c(OC)c(OC)c1)CC2 | nt | -2% | ? | nt
Cn1nccc1-c1cccc(CCOc2cnc3c(ccn3CC(=O)O)c2)c1 | -13%[70.6 µM] | -9%[172 µM] | 45µM* | i
Cc1ccc(NC(=O)N2CCc3c(C(=O)NCCCN4CCCC4=O)cccc32)cc1 | 1.4µM* | 45µM* | ? | 0.28µM*
